Structures can show the parent of a compound that is named as a salt. ± gives the standard deviation of the averaged measurements.
Tested on: E. coli TESEC Mtb Alr
Test: growth (OD600 after 10 h); higher = more growth (less inhibition)
Settings: arabinose 100 nM; compound 0.1 mM; raw OD600 reference: median of DMSO wells 0.413, cell-free background 0.052
Description: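 TESEC Mtb Alr E. coli (ΔaraC ΔtolC ΔentC Δalr ΔdadX, arabinose-inducible Mtb Alr) or the Alr+ wild-type control strain, grown in defined M9-fructose medium without D-alanine in 96-well plates with Prestwick library compounds at 0.1 mM and 1% DMSO. Low Alr induction is 0.1 µM arabinose and high induction is 10 mM arabinose.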

Compound | growth
Cc1onc(-c2c(F)cccc2Cl)c1C(=O)N[C@@H]1C(=O)N2[C@@H]1SC(C)(C)[C@@H]2C(=O)O [Flucloxacillin sodium] | 0.412 ± 0.015
CN(C/C=C/c1ccccc1)Cc1cccc2ccccc12 [Naftifine hydrochloride] | 0.266 ± 0.14
COc1ccccc1Oc1c(NS(=O)(=O)c2ccc(C(C)(C)C)cc2)nc(-c2ncccn2)nc1OCCO [Bosentan] | 0.417 ± 0.0042
O=C(O)CCC(=O)Nc1ccc(S(=O)(=O)Nc2nccs2)cc1 [Succinylsulfathiazole] | 0.4084 ± 0.0019
NC(=O)OCC(O)COc1ccc(Cl)cc1 (centres undefined) [Chlorphensin carbamate] | 0.416 ± 0.019
C(=C\c1ccccc1)/CN1CCN(C(c2ccccc2)c2ccccc2)CC1 [Cinnarizine] | 0.431 ± 0.0055
Cc1ccccc1OCC(O)CO (centres undefined) [Mephenesin] | 0.413 ± 0.0097
O=C(O)CN(CCN(CC(=O)O)CC(=O)O)CCN(CC(=O)O)CC(=O)O [Pentetic acid] | 0.0559 ± 0.0086
CC(=O)OCC(=O)[C@@]1(OC(C)=O)[C@@H](C)C[C@H]2[C@@H]3C[C@H](F)C4=CC(=O)C=C[C@]4(C)[C@@]3(F)[C@@H](O)C[C@@]21C [Diflorasone Diacetate] | 0.394 ± 0.014
O=C1C(CC[S+]([O-])c2ccccc2)C(=O)N(c2ccccc2)N1c1ccccc1 (centres undefined) [Sulfinpyrazone] | 0.38 ± 0.0087
O=C(CCNNC(=O)c1ccncc1)NCc1ccccc1 [Nialamide] | 0.431 ± 0.0058
C[N+]1(C)CCC(=C(c2ccccc2)c2ccccc2)CC1 [Diphemanil methylsulfate] | 0.4115 ± 0.0028
Cc1ccc(C)c(OCCCC(C)(C)C(=O)O)c1 [Gemfibrozil] | 0.354 ± 0.037
O=C1CCc2cc(OCCCCc3nnnn3C3CCCCC3)ccc2N1 [Cilostazol] | 0.411 ± 0.0062
COc1cc(C(=O)NCc2ccc(OCCN(C)C)cc2)cc(OC)c1OC [Trimethobenzamide hydrochloride] | 0.412 ± 0.005
Cc1nnc(SCC2=C(C(=O)O)N3C(=O)[C@@H](NC(=O)Cn4cnnn4)[C@H]3SC2)s1 [Cefazolin sodium salt] | 0.328 ± 0.015
N#Cc1ccc(C(c2ccc(C#N)cc2)n2cncn2)cc1 [Letrozole] | 0.394 ± 0.016
CCOc1nc2cccc(C(=O)O)c2n1Cc1ccc(-c2ccccc2-c2nnn[nH]2)cc1 [Candesartan] | 0.415 ± 0.0062
CC(CNC1CCCCC1)OC(=O)c1ccccc1 (centres undefined) [Hexylcaine hydrochloride] | 0.409 ± 0.016
C#C[C@]1(O)CC[C@H]2[C@@H]3CCC4=Cc5oncc5C[C@]4(C)[C@H]3CC[C@@]21C [Danazol] | 0.4015 ± 0.0024
CC1CC(OC(=O)c2ccccc2O)CC(C)(C)C1 (centres undefined) [Homosalate] | 0.3918 ± 0.0032
CCOc1ccc2c(c1)C(C)=CC(C)(C)N2 [Ethoxyquin] | 0.408 ± 0.0097
CN(C)CCN(Cc1ccc(Cl)cc1)c1ccccn1 [Chloropyramine hydrochloride] | 0.399 ± 0.0085
COc1ccc([C@@H]2CC(=O)c3c(O)cc(O[C@@H]4O[C@H](CO[C@@H]5O[C@@H](C)[C@H](O)[C@@H](O)[C@H]5O)[C@@H](O)[C@H](O)[C@H]4O)cc3O2)cc1O [Hesperidin] | 0.407 ± 0.0099
CO[C@H]1C[C@H](O[C@H]2[C@H](C)[C@@H](O[C@@H]3O[C@H](C)C[C@H](N(C)C)[C@H]3OC(C)=O)[C@@H](C)C[C@@]3(CO3)C(=O)[C@H](C)[C@@H](OC(C)=O)[C@@H](C)[C@@H](C)OC(=O)[C@@H]2C)O[C@@H](C)[C@@H]1OC(C)=O [Troleandomycin] | 0.112 ± 0.02
CCCCCN(CCCCC)C(=O)C(CCC(=O)O)NC(=O)c1ccc(Cl)c(Cl)c1 (centres undefined) [Lorglumide sodium salt] | 0.302 ± 0.17
CC(Oc1ccccc1)C(=O)N[C@@H]1C(=O)N2[C@@H]1SC(C)(C)[C@@H]2C(=O)O (some centres undefined) [Phenethicillin potassium salt] | 0.398 ± 0.0069
C#C[C@]1(O)CC[C@H]2[C@@H]3CCC4=CC(=O)CC[C@@H]4[C@H]3CC[C@@]21C [Norethindrone] | 0.397 ± 0.0089
CC[C@H](C)[C@H](N)C1=N[C@H](C(=O)N[C@@H](CC(C)C)C(=O)N[C@H](CCC(=O)O)C(=O)N[C@H](C(=O)N[C@H]2CCCCNC(=O)[C@H](CC(N)=O)NC(=O)[C@@H](CC(=O)O)NC(=O)[C@H](Cc3cnc[nH]3)NC(=O)[C@@H](Cc3ccccc3)NC(=O)[C@H]([C@@H](C)CC)NC(=O)[C@@H](CCCN)NC2=O)[C@@H](C)CC)CS1 [Bacitracin] | 0.421 ± 0.015

Reference: the supplement of paper PMC9262897, “Low-cost anti-mycobacterial drug discovery using engineered E. coli” (Nature Communications, 2022)
